This is part of a sample that, as a whole, favours compounds with a hit. Of some 83,000 tested, about 20% had one in any assay.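 96-well plates, one dose, 48 hours. Percent growth reported; active if below 10.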 A number with no mark means an inactive call. The source made the active and inactive calls.
Experiments:
Assay in all cases: NCI-60 one-dose screen, 48 h (100 = growth as untreated, 0 = no growth, -100 = all killed)
Conditions in all cases: 10 µM unless noted
HCT-15 colon = tested on: HCT-15 colon
HT29 colon = tested on: HT29 colon
SNB-75 CNS = tested on: SNB-75 CNS
SNB-19 CNS = tested on: SNB-19 CNS
U251 CNS = tested on: U251 CNS
PC-3 prostate = tested on: PC-3 prostate
SK-MEL-5 melanoma = tested on: SK-MEL-5 melanoma
UACC-62 melanoma = tested on: UACC-62 melanoma
LOX IMVI melanoma = tested on: LOX IMVI melanoma
SK-MEL-28 melanoma = tested on: SK-MEL-28 melanoma
SK-MEL-2 melanoma = tested on: SK-MEL-2 melanoma
EKVX NSCLC = tested on: EKVX NSCLC
SN12C renal = tested on: SN12C renal
UO-31 renal = tested on: UO-31 renal
TK-10 renal = tested on: TK-10 renal
ACHN renal = tested on: ACHN renal
CAKI-1 renal = tested on: CAKI-1 renal
A498 renal = tested on: A498 renal
CCRF-CEM leukemia = tested on: CCRF-CEM leukemia
MOLT-4 leukemia = tested on: MOLT-4 leukemia

Row | Compound | growth (HCT-15 colon) | growth (HT29 colon) | growth (SNB-75 CNS) | growth (SNB-19 CNS) | growth (U251 CNS) | growth (PC-3 prostate) | growth (SK-MEL-5 melanoma) | growth (UACC-62 melanoma) | growth (LOX IMVI melanoma) | growth (SK-MEL-28 melanoma) | growth (SK-MEL-2 melanoma) | growth (EKVX NSCLC) | growth (SN12C renal) | growth (UO-31 renal) | growth (TK-10 renal) | growth (ACHN renal) | growth (CAKI-1 renal) | growth (A498 renal) | growth (CCRF-CEM leukemia) | growth (MOLT-4 leukemia)
1 | Nc1c(C(=O)Nc2ccccc2F)sc2nc3c(cc12)CCCC3 | 28.7% | 11.3% | 37.5% | 33.7% | 26.7% | 27.7% | 15.5% | 26.7% | 40.5% | 73.7% | 43.7% | 41.2% | 40% | 46.9% | 60.9% | 50.7% | 57.4% | -0.37% (active) | 22.5% | 27%
2 | O=S(=O)(NCCCNc1nccc(-c2c(-c3ccc(F)c(O)c3)nc3sccn23)n1)c1ccccc1 | 68.5% | 51% | 105% | 104% | 90.2% | 61.5% | 51.1% | 5.45% (active) | 18% | 24.1% | 24.9% | 106% | 59% | 31.1% | 120% | 52.3% | 55.9% | 104% | 38.2% | 50.9%
3 | O=C(O)CCN1C(=O)/C(=C/C(Cl)=C/c2ccccc2)SC1=S | -50.3% (active) | 10.1% | 13.2% | 34.5% | 20.8% | 47% | 38.9% | 16.1% | -32.4% (active) | 13.9% | 43.7% | 39.1% | 11.9% | 35.8% | 49.7% | -65.3% (active) | 23.8% | 43.5% | 1.73% (active) | 10.6%
4 | Cc1cccc(/C=C2\CN(C(=O)OC(C)(C)C)C/C(=C\c3cccc(C)c3)C2=O)c1 | 76.2% | 46.5% | 74.7% | 95.9% | 63.6% | 89% | 101% | 81.3% | 47.1% | 104% | 95.3% | 93.4% | 95.4% | 69% | 96.1% | 84% | 73.5% | 93.9% | 8.66% (active) | 51.8%
5 | CCOc1ccccc1Cn1ccnc1CCc1c(Cl)c(O)cc(O)c1C(=O)OC | 104% | 94.8% | 88.2% | 92.4% | 97.5% | 86.9% | 94.6% | 92.1% | 89.2% | 96.6% | 87.5% | 101% | 96.9% | 78.9% | 90.4% | 98.3% | 98.6% | 114% | 93.6% | 91.9%
6 | CC(=O)N1N=C(c2ccc(Nc3nc(Nc4ccccc4)nc(Nc4ccccc4)n3)cc2)CC1c1cccc([N+](=O)[O-])c1 (stereo not given) | 110% | 100% | 79.7% | 86.1% | 97.7% | 80.6% | 87.4% | 84% | 86.9% | 115% | 60.6% | 77.3% | 96.3% | 63.9% | 127% | 94.2% | 91.7% | 94.5% | 94.3% | 84.5%
7 | O=C1Nc2ccc(C(=O)O)cc2/C1=N/c1nnc(Sc2ccccc2)s1 | 104% | 115% | 94.2% | 102% | 98% | 104% | 104% | 99% | 96.3% | 112% | 112% | 104% | 96.9% | 84.3% | 106% | 98.4% | 85.9% | 86.8% | 99.7% | 105%
8 | COC1=CC(c2ccc[nH]2)=N/C1=C\c1[nH]c(C)c(C)c1CCC(=O)OCc1ccccc1 | -32.2% (active) | 5.68% (active) | -2.99% (active) | 21% | -40.4% (active) | -27.2% (active) | -89.2% (active) | -54.7% (active) | -62.9% (active) | -32.6% (active) | -28.9% (active) | -22.1% (active) | -30% (active) | -77.1% (active) | -0.0887% (active) | -39.5% (active) | -23.5% (active) | -19.8% (active) | 0.65% (active) | -23.7% (active)
9 | COc1cc(OC)c(/C=C/C(=O)c2c(OC)cccc2OC)c(OC)c1 | 15.7% | 0.507% (active) | 10.6% | 19.3% | 5.71% (active) | 11.6% | 1.1% (active) | -20.6% (active) | -4.2% (active) | 13.2% | -14.9% (active) | 42.9% | 24.1% | 28.9% | 33.5% | 19.6% | 14.8% | 21.4% | 16.2% | 18.6%
10 | O=C1c2c(c3c4ccccc4[nH]c3c3ccc4ccccc4c23)C(=O)N1CCN1CCNCC1 | -45.2% (active) | -14.6% (active) | 85% | 74.3% | -11.2% (active) | 56.6% | 73.5% | 82% | -87.2% (active) | 100% | 104% | 84.7% | 65.2% | 56.7% | 108% | -49.4% (active) | 63.3% | 61.2% | 0.375% (active) | -20.3% (active)
11 | CS(=O)(=O)Nc1cc(-c2ccc3ncnc(Nc4ccc5c(cnn5Cc5ccc(F)cc5)c4)c3c2)cnc1Cl | 82.1% | 53.3% | -10.1% (active) | 47% | 37.2% | 38.2% | 13.9% | 21% | 18.3% | 16.7% | 3.86% (active) | 62.5% | 35.6% | 46.5% | 38.3% | 70.6% | 25.7% | -23.2% (active) | 31.2% | 21.2%
12 | COC(=O)C1Cc2ccccc2CN1C(=O)c1ccc2c(c1)Cc1ccccc1-2 (stereo not given) | 22.4% [50 µM] | 23.1% [50 µM] | 60.8% [50 µM] | 43.7% [50 µM] | 32.3% [50 µM] | 21.2% [50 µM] | -39.9% [50 µM] (active) | 33.3% [50 µM] | 35.8% [50 µM] | 47.8% [50 µM] | 47.4% [50 µM] | 24.5% [50 µM] | 38.5% [50 µM] | 13.9% [50 µM] | 52.2% [50 µM] | 43.3% [50 µM] | 28.7% [50 µM] | 27.3% [50 µM] | 32.1% [50 µM] | 21.9% [50 µM]
13 | N#Cc1ccc2c(c1)C(=O)c1c-2n(CCCN)c(=O)c2cc([N+](=O)[O-])ccc12 | -90.8% (active) | -100% (active) | -100% (active) | -85.1% (active) | -100% (active) | -74.4% (active) | -100% (active) | -100% (active) | -100% (active) | -100% (active) | -52.2% (active) | -88% (active) | -100% (active) | -100% (active) | -100% (active) | -100% (active) | -91.4% (active) | -39.3% (active) | -72.6% (active) | -62.2% (active)
14 | O=C(Nc1cccc(Cl)c1)Nc1cccc(Cn2c(=O)[nH]c3ccc(Oc4ncccn4)cc3c2=O)c1 | 80.6% | 38.8% | 57.8% | 55.6% | 31.3% | 36.5% | 25.5% | 49.3% | 49.7% | 59.1% | 69.6% | 72.4% | 76% | 61.8% | 68.9% | 72.2% | 63.8% | 48.7% | 32.6% | 6.46% (active)
15 | CCC(C(=O)[C@@H](C)[C@@H](O)[C@H](C)[C@@H]1O[C@@H]([C@@H](CC)C(=O)ONC(=O)c2ccccc2)CC[C@@H]1C)[C@H]1O[C@]2(C=CC(=O)[C@]3(CC[C@@](C)([C@H]4CC[C@](O)(CC)[C@H](C)O4)O3)O2)[C@H](C)C[C@@H]1C (stereo not given in full) | 13.7% | 20.6% | 27.6% | 21.1% | -19% (active) | 8.93% (active) | -73.9% (active) | -24.5% (active) | 4.55% (active) | 20.6% | -4.05% (active) | 33.5% | -48.6% (active) | -95.1% (active) | 52.8% | -47.3% (active) | 16.5% | 16.8% | -11.2% (active) | -2.14% (active)

— PubChem BioAssay (NCI)
